Consider 27 molecules from PubChem BioAssay (NCATS).

The subject of test [1] is Zika virus NS2B-NS3 protease (unlinked complex). As to the kind of experiment: Primary screen GU Rhodamine qHTS for Zika virus inhibitors: Unlinked NS2B-NS3 protease assay (AID 1347159). Also: nearly all actives have a fitted effect of over 60% in size. The essentials:
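Noncovalent NS2B hydrophilic domain/NS3 protease complex (25 nM final) in 10 mM Tris-HCl pH 8.0, 0.01% Tween 20, preincubated 15 min with compounds (up to 114 microM), then 1.5 microM Rhodamine110 substrate. Fluorescence change over 15 min fitted to 4-parameter Hill.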
A general note: Quantitative high-throughput screening tests each substance at several concentrations.

Test [2] concerns Zika virus NS2B-NS3 protease (linked construct). As to the kind of experiment: Primary screen NINDS Rhodamine qHTS for Zika virus inhibitors (AID 1347160). Also: nearly all actives have a fitted effect of over 55% in size. The essentials: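 Purified NS2B-NS3 protease with the NS2B hydrophilic domain joined by a flexible linker (25 nM) in 10 mM Tris-HCl pH 8.0, 0.01% Tween 20, preincubated 15 min at RT with compound; Rhodamine110 peptide substrate 1.5 µM; fluorescence change over 15 min; 4-parameter Hill fit.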

The structures appear in SMILES notation. Inconclusive results are not listed. Unmarked numbers belong to inactive results. Active and inactive are the calls of the source. Calls follow the shape of the dose curve; as a rule, active = well fitted inhibition curve with a large enough effect; inconclusive = small, poorly fitted or top-dose-only effect; inactive = no such curve, though single readings can be large or run the other way. Where a SMILES comes first, the peptide text is derived from it. [ ]: non-standard residue; d: D form. dPhe(4-Cl) = N[C@H](Cc1ccc(Cl)cc1)C(=O)O; d2Nal = N[C@H](Cc1ccc2ccccc2c1)C(=O)O; dCit = NC(=O)NCCC[C@@H](N)C(=O)O; d3Pal = N[C@H](Cc1cccnc1)C(=O)O
% is scaled to controls: 0 for no effect and ±100 for the full control effect.

Take `CC(=O)N[C@H](Cc1ccc2ccccc2c1)C(=O)N[C@H](Cc1ccc(Cl)cc1)C(=O)N[C@H](Cc1cccnc1)C(=O)N[C@@H](CO)C(=O)N[C@@H](Cc1ccc(O)cc1)C(=O)N[C@H](CCCNC(N)=O)C(=O)N[C@@H](CC(C)C)C(=O)N[C@@H](CCCN=C(N)N)C(=O)N1CCC[C@H]1C(=O)N[C@H](C)C(N)=O` (Ac-[d2Nal][dPhe(4-Cl)][d3Pal]SY[dCit]LRP[dA]-NH2): the Potency entry in test [1] and in test [2] was “inactive” in each case.
As to `COc1cc2ncnc(Nc3cccc(O)c3)c2cc1OC`, the Potency result in test [1] and in test [2] was “inactive” each time.
With `CC(=O)c1ccc2c(c1)C(O)C(C(C)(C)O)O2` (centres undefined), the Potency entry in test [1] and in test [2] was “inactive” in each case.
Consider `COc1cc(-c2ncn(/C=C\C(=O)OC(C)C)n2)cc(C(F)(F)F)c1`, for which the Potency result in test [1] and in test [2] was “inactive” in each case.
Regarding `CC1=CC(=O)CC(C)(C)C1/C=C/C(C)O[C@@H]1O[C@H](CO)[C@@H](O)[C@H](O)[C@H]1O[C@@H]1OC[C@](O)(CO)[C@H]1O` (some centres undefined), the Potency entry in test [1] and in test [2] was “inactive” each time.
Regarding `CC(=O)OC1C(O)C2C(C)C3=CC(=O)OC3(O)CC2C2(C)CCCC(C)(CO)C12` (centres undefined), the Potency entry in test [1] and in test [2] was “inactive” in each case.
As to `Cc1cc(O)cc(O[C@@H]2O[C@H](CO)[C@@H](O)[C@H](O)[C@H]2O)c1`, the Potency entry in test [1] and in test [2] was “inactive” in each case.
Turning to `CC(C)C(NC(=O)c1ccc2ccccc2n1)C(=O)NC(CC(=O)O)C(=O)COc1c(F)cccc1F` (centres undefined), the Potency result in test [1] and in test [2] was “inactive” each time.
Regarding `Cn1ncnc1COc1nn2c(-c3cc(F)ccc3F)nnc2cc1C(C)(C)C`, the Potency entry in test [1] and in test [2] was “inactive” throughout.
Turning to `Cc1cc(OCc2nnc(SC3CCCC3)n2-c2cccnc2)ccc1-c1ccc(S(C)(=O)=O)cc1`, the Potency result in test [1] and in test [2] was “inactive” each time.
For the molecule `CC1=CC(=O)CC2C1(O)CCC(C)C21CC(c2ccoc2)OC1=O` (centres undefined), the Potency result in test [1] and in test [2] was “inactive” in each case.
Turning to `COC(=O)c1cc(OC)cc(OC)c1C(=O)c1c(OC)cc2c(c1O)C1CCCC(C)(O2)O1` (centres undefined), the Potency result in test [1] and in test [2] was “inactive” in each case.
Consider `Cc1cc(C(=O)Nc2cccc(C(=O)Nc3cccc(C(F)(F)F)c3)c2)on1`, for which the Potency entry in test [1] and in test [2] was “inactive” each time.
Take `C/C=C(/COC(=O)/C(C)=C/C)C(=O)OC(CC)c1ccc(OC)c(OC)c1` (centres undefined): the Potency result in test [1] and in test [2] was “inactive” each time.
Turning to `C=C[C@H]1[C@H](O[C@@H]2O[C@H](CO)[C@@H](O)[C@H](O)[C@H]2O)OC=C(C(=O)OC)[C@H]1CC(=O)O`, the Potency result in test [1] and in test [2] was “inactive” throughout.
Regarding `Cc1cc(Nc2nc(NC(C)c3ncc(F)cn3)ncc2Cl)n[nH]1` (centres undefined), the Potency entry in test [1] and in test [2] was “inactive” each time.
For the molecule `CC(C)Oc1ccc(C(=O)NC(CNC(=O)CN(C)C)Cc2ccc(-c3cn4cccc(C(C)O)c4n3)cc2)cc1Cl` (centres undefined), the Potency entry in test [1] and in test [2] was “inactive” each time.
On to `CCc1ccc(Cc2ccc3c(c2)[C@]2(OC3)O[C@H](CO)[C@@H](O)[C@H](O)[C@H]2O)cc1`, for which the Potency entry in test [1] and in test [2] was “inactive” throughout.
As for `CC(=O)OC[C@]12[C@H](OC(C)=O)C(=O)[C@@H]3[C@@H](OC(C)=O)[C@@]14O[C@@]3(C)COC(=O)c1cccnc1[C@@H](C)[C@H](C)C(=O)O[C@@H]([C@H](O)[C@@H]2OC(C)=O)[C@]4(C)O`, the Potency entry in test [1] and in test [2] was “inactive” throughout.
For `CCO[C@@H]1OC(=O)C[C@@H]1NC(=O)[C@@H]1CCCN1C(=O)[C@@H](NC(=O)c1ccc(N)c(Cl)c1)C(C)(C)C`, the Potency entry in test [1] and in test [2] was “inactive” throughout.
Turning to `C[C@H](N)C(=O)N[C@@H](Cc1ccc(O)cc1)C(=O)N1CCC[C@H]1C(=O)NCC(=O)N[C@@H](CCCCN)C(=O)N[C@@H](Cc1ccccc1)C(N)=O`, the activity change, negative = inhibition was 124% [at 19.1 µM] in test [1] and 9.61% [at 10.7 µM] in test [2].
As to `COc1ccc([C@@H]2OC[C@H]3[C@@H]2CO[C@@H]3c2ccc(OC3OC(CO)C(O)C(O)C3O)c(OC)c2)cc1OC` (some centres undefined), the Potency result in test [1] and in test [2] was “inactive” throughout.
As to `CC12CCC(OC3OC(CO)C(O)C(OC4OC(CO)C(O)C(O)C4O)C3O)CC1CCC1C2CCC2(C)/C(=C3/COC(=O)C3)CCC12O` (centres undefined), the Potency result in test [1] and in test [2] was “inactive” each time.
Take `C=C1CC2C(C)(CCC(=O)O)C(C(C)(C)O)CCC2(C)C2C(=O)OC(C)(C(=O)OC)C(=O)C12C` (centres undefined): the Potency result in test [1] and in test [2] was “inactive” in each case.
Regarding `NC(=O)c1cccc(-c2cc(OC(=O)NC3CCCCC3)ccc2O)c1`, the Potency entry in test [1] and in test [2] was “inactive” throughout.
On to `O=C(OC1C=C(CO)C2C(OC3OC(CO)C(O)C(O)C3O)OC=CC12)c1ccc(O)cc1` (centres undefined), for which the Potency entry in test [1] and in test [2] was “inactive” in each case.
In the case of `O=C1CCC(=O)N(O)CCCCCNC(=O)CCC(=O)N(O)CCOCCNC(=O)CCC(=O)N(O)CCCCCN1`, the Potency entry in test [1] and in test [2] was “inactive” in each case.
